A short description of test [1]: ATG_NRF2_ARE_CIS: Attagene CIS-FACTORIAL HepG2 Assay for human Nuclear Factor Erythroid 2 Related Factor 2 (NFR2) response to Antioxidant Response Elements (ARE) (AID 2282992).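 For AC50: reporter mRNA level measured by RT-PCR and capillary electrophoresis fluorescence.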 The following applies: HepG2 Attagene ARE/NRF2 reporter, transcription factor activity; actives raise or lower the signal. In short, it runs like this:
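Fluorescence intensity of reporter-specific cDNA fragments, separated by capillary electrophoresis, reflects mRNA induction in transfected HepG2 cells at 24 h. Activity is fitted bidirectionally, DMSO serving as baseline.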

The nature of test [2]: ATG_Oct_MLP_CIS: Attagene CIS-FACTORIAL HepG2 Assay for human Octamer-Binding Transcription Factor (Oct) (AID 2282993). The note with it: HepG2 Attagene cis-factorial Oct reporter, mRNA; actives raise or lower the signal. The gist of the method:
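Transient MRTU transfection of HepG2 → 24 h compound treatment → RNA isolation, reverse transcription, PCR → 6-FAM primer extension, HpaI digest → capillary electrophoresis. Activity fitted both directions against DMSO.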

Test [3] deals with Cellular tumor antigen p53 (Homo sapiens) (UniProt P04637). Description: ATG_p53_CIS: Attagene CIS-FACTORIAL HepG2 Assay for human p53 Transcription Factor (AID 2282994). The note with it: HepG2 p53 cis-element reporter, Attagene mRNA; actives raise or lower the signal. The gist of the method:
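Transiently transfected HepG2 (multiple cis reporter transcription units); exposure 24 h; reporter RNA via RT-PCR, 6-FAM extension, 2 h HpaI digest at 37 C, CE detection; DMSO baseline.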

Test [4] in a line: BSK_3C_TissueFactor: BioMAP Diversity Plus: 3C Assay for Tissue Factor Biomarker Activity (AID 2282997). The note with it: BioMAP 3C HUVEC, tissue factor biomarker readout; actives raise or lower the signal. In short, it runs like this:
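Cells used were primary human umbilical vein endothelial cells. They were dosed with chemical, and after 24 h Tissue Factor was quantified by ELISA. Curves were fitted bidirectionally with DMSO as baseline.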

Test [5] can be described thus: BSK_3C_uPAR: BioMAP Diversity Plus: 3C Assay for Urokinase-type plasminogen activator receptor (uPAR) Biomarker Activity (AID 2282998). The following applies: BioMAP 3C HUVEC, uPAR biomarker ELISA; actives raise or lower the signal. The gist of the method: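 ELISA readout of uPAR on human vascular endothelium (umbilical vein primary cells), taken 24 h after chemical dosing. Increases and decreases are both fitted relative to DMSO vehicle.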
A general note: In an ELISA, binding on a coated surface is turned into a signal by an enzyme label.

Test [6] in a line: BSK_3C_VCAM1: BioMAP Diversity Plus: 3C Assay for Vascular cell adhesion molecule 1 (VCAM1) Biomarker Activity (AID 2282999). The note with it: BioMAP 3C HUVEC, VCAM1 ELISA, cytokine-stimulated; actives raise or lower the signal. In short, it runs like this:
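Activity fitted in both directions relative to DMSO, with ELISA measurement of the surface marker on primary HUVEC (3C) at 24 h post-treatment; parallel SRB staining (0.1% SRB, TCA-fixed, 560 nm) flagged overt cytotoxicity.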

Test [7] in a line: BSK_4H_Eotaxin3: BioMAP Diversity Plus: 4H Assay for Eotaxin 3 Biomarker Activity (AID 2283000).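 For outcome: CCL26 protein level quantified by ELISA in parallel with SRB cytotoxicity check.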 The note with it: primary human endothelial cells (HUVEC); actives raise or lower the signal. The gist of the method:
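Endothelial primary cells (human umbilical vein) exposed to compound for 24 h. ELISA detection of Eotaxin-3.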

In test [8] the target is human Peroxisome Proliferator-activated Receptor alpha (PPARa), PPARA (gene 5465) (UniProt Q07869). The test can be described thus: ATG_PPARa_TRANS: Attagene TRANS-FACTORIAL HepG2 Assay for human Peroxisome Proliferator-activated Receptor alpha (PPARa) (AID 2283001; active = hit-call score of the fitted dose curve at least 0.9, where 1 is the maximum;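 for AC50: potency for gain of reporter signal over DMSO so agonist or activator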). The gist of the method:
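Transfected HepG2 cells treated with test chemical for 24 h. RNA isolated, reverse-transcribed with oligo(dT), PCR-amplified, FAM-labelled and HpaI-digested. Fragments sized by capillary electrophoresis; gain-of-signal fit relative to DMSO.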

Read-out in test [9]: Intercellular Adhesion Molecule 1 (ICAM1), ICAM1 (gene 3383)
Description: BSK_3C_ICAM1: BioMAP Diversity Plus: 3C Assay for Intercellular Adhesion Molecule 1 (ICAM1) Biomarker Activity (AID 2283003). The following applies: primary human endothelial cells (HUVEC); actives raise or lower the signal. In short, it runs like this: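 Using DMSO as baseline, bidirectional curve fitting was applied to ICAM-1 ELISA signals from HUVEC in the 3C system, measured 24 h after compound addition.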

The nature of test [10]: BSK_3C_Proliferation: Cell Proliferation Assessment in the BioMAP Diversity Plus: 3C Assay (AID 2283006).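 For AC50: potency may reflect either rise or fall in cell number versus DMSO.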 The note with it: primary human endothelial cells (HUVEC). The gist of the method:
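Measured here: sulforhodamine B (0.1%) staining of TCA-fixed sub-confluent umbilical vein endothelial cultures 48 h post-dosing, absorbance 560 nm. DMSO served as negative control and baseline; both signal gain and loss were modelled.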

Test [11] deals with Peroxisome proliferator-activated receptor gamma (Homo sapiens) (UniProt P37231). Description: ATG_PPARg_TRANS: Attagene TRANS-FACTORIAL HepG2 Assay for human Peroxisome Proliferator-activated Receptor-gamma (PPARg) (AID 2283007; active = hit-call score of the fitted dose curve at least 0.9, where 1 is the maximum). The gist of the method:
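A TRANS-format multiplexed reporter assay measures activity of an exogenous chimeric NR-Gal4 protein in HepG2 cells. After 24 h of chemical exposure, reporter transcripts are amplified, fluorescently labelled and sized by capillary electrophoresis, with gain of signal scored against DMSO.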

For test [12], the target named is human RAR-related Orphan Receptor beta (RORb), RORB (gene 6096) (UniProt Q92753). Description: ATG_RORb_TRANS: Attagene TRANS-FACTORIAL HepG2 Assay for human RAR-related Orphan Receptor beta (RORb) (AID 2283010; active = hit-call score of the fitted dose curve at least 0.9, where 1 is the maximum). In short, it runs like this: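 Multiplexed transcription-factor reporter assay: HepG2 cells transiently carrying NR-Gal4/GAL4-UAS constructs, 24 h treatment, mRNA quantified by RT-PCR plus capillary electrophoresis fluorescence; activity scored as induction over DMSO.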

Test [13] has as its target Retinoic acid receptor RXR-alpha (Homo sapiens) (UniProt P19793). Description: ATG_RXRa_TRANS: Attagene TRANS-FACTORIAL HepG2 Assay for human Retinoid X Receptor alpha (RXRa) (AID 2283012; active = hit-call score of the fitted dose curve at least 0.9, where 1 is the maximum). In short, it runs like this: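 Chimeric NR-GAL4 trans-activation in HepG2, 24 h treatment; reporter transcripts quantified by fluorescence on capillary electrophoresis, analysed for upward change from DMSO.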

The target of test [14] is human Retinoic Acid Receptor beta (RARb), RARB (gene 5915) (UniProt P10826). Description: ATG_RARb_TRANS: Attagene TRANS-FACTORIAL HepG2 Assay for human Retinoic Acid Receptor beta (AID 2283004; active = hit-call score of the fitted dose curve at least 0.9, where 1 is the maximum). The gist of the method:
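HepG2, transient MRTU transfection, NR–Gal4 chimera, 24 h treatment; RT-PCR plus CE fluorescence detection of reporter mRNA; gain of signal vs DMSO.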

Test [15] has as its target Nuclear receptor subfamily 1 group I member 2 (Homo sapiens) (UniProt O75469). The test can be described thus: ATG_PXR_TRANS: Attagene TRANS-FACTORIAL HepG2 Assay for human Pregnane X Receptor (PXR) (AID 2283008; active = hit-call score of the fitted dose curve at least 0.9, where 1 is the maximum). In short, it runs like this: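 Transient HepG2 transfectants carrying multiplexed reporter transcription units; PXR activity read through a Gal4 chimera. 24 h exposure. RT-PCR/CE fluorescence; upward curve fit referenced to DMSO.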

In test [16] the target is human RAR-related Orphan Receptor gamma (RORg), RORC (gene 6097) (UniProt P51449). The test can be described thus: ATG_RORg_TRANS: Attagene TRANS-FACTORIAL HepG2 Assay for human RAR-related Orphan Receptor gamma (RORg) (AID 2283011; active = hit-call score of the fitted dose curve at least 0.9, where 1 is the maximum). In short, it runs like this: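 Activity is scored as increase in GAL4-UAS reporter mRNA over DMSO, detected by fluorescent RT-PCR and capillary electrophoresis in HepG2 cells transiently expressing a RORg-Gal4 chimera, 24 h after dosing.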

Test [17] has as its target human Retinoic Acid Receptor gamma (RARg), RARG (gene 5916) (UniProt P13631). Description: ATG_RARg_TRANS: Attagene TRANS-FACTORIAL HepG2 Assay for human Retinoic Acid Receptor gamma (RARg) (AID 2283009; active = hit-call score of the fitted dose curve at least 0.9, where 1 is the maximum). The gist of the method:
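Gain-of-signal relative to DMSO is reported from fluorescent capillary electrophoresis of RT-PCR reporter products. These came from HepG2 cells expressing transfected RARg-GAL4 chimeras with UAS reporters, harvested 24 h after dosing.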

In test [18] the target is Retinoic acid receptor alpha (Homo sapiens) (UniProt P10276). Description: ATG_RARa_TRANS: Attagene TRANS-FACTORIAL HepG2 Assay for human Retinoic Acid Receptor alpha (RARa) (AID 2283005; active = hit-call score of the fitted dose curve at least 0.9, where 1 is the maximum). The gist of the method:
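Reporter transcripts, measured by RT-PCR with fluorescent labeling and capillary electrophoresis after 24 h dosing, reflect activity of an exogenous human RARa–GAL4 fusion in transiently transfected HepG2. Fitted for increase relative to DMSO.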

Results filed as inconclusive are left out. Active and inactive are the calls of the source. Rule for the calls, unless noted: active = hit-call score of the fitted dose curve at least 0.9, where 1 is the maximum; inactive = score below 0.9.

Sequence of Cellular tumor antigen p53 (Homo sapiens) (P04637 whole entry, looked up): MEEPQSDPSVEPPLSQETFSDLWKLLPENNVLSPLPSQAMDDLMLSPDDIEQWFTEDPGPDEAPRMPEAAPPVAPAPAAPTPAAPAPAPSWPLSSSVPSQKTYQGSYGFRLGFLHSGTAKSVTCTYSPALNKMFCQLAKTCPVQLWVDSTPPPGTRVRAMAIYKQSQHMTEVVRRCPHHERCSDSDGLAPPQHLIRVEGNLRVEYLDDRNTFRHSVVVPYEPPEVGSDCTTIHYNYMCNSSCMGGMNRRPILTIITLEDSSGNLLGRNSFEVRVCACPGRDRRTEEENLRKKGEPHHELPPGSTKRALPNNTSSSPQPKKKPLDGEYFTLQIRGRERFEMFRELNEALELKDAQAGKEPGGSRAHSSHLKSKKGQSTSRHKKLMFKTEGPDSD
Sequence of human Peroxisome Proliferator-activated Receptor alpha (PPARa), PPARA (gene 5465) (Q07869 whole entry, looked up, the tested form may be a part): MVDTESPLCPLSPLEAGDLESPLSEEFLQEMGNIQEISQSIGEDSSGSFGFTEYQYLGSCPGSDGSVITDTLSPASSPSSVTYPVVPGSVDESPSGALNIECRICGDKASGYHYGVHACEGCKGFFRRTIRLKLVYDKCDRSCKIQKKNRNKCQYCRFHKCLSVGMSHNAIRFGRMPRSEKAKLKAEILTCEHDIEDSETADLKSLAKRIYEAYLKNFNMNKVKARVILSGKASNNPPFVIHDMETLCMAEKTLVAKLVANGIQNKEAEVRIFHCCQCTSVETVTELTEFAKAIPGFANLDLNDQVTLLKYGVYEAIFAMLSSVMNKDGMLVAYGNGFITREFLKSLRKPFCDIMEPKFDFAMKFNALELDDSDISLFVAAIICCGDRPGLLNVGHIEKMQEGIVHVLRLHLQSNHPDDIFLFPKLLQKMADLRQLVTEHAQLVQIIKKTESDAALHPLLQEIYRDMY
Sequence of Retinoic acid receptor RXR-alpha (Homo sapiens) (P19793 whole entry, looked up, the tested form may be a part): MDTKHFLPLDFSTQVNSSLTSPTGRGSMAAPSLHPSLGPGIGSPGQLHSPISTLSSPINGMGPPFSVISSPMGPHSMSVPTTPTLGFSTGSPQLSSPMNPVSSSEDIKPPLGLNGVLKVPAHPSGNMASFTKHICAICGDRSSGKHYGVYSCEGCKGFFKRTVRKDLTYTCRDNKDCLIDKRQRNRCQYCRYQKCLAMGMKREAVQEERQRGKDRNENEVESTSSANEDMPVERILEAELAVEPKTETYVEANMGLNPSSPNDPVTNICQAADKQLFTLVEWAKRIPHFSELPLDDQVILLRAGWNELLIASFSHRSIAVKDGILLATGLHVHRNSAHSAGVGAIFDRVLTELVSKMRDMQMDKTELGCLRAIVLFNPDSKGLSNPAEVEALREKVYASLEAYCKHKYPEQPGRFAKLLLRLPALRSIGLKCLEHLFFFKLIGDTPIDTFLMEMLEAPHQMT
Sequence of human RAR-related Orphan Receptor beta (RORb), RORB (gene 6096) (Q92753 whole entry, looked up, the tested form may be a part): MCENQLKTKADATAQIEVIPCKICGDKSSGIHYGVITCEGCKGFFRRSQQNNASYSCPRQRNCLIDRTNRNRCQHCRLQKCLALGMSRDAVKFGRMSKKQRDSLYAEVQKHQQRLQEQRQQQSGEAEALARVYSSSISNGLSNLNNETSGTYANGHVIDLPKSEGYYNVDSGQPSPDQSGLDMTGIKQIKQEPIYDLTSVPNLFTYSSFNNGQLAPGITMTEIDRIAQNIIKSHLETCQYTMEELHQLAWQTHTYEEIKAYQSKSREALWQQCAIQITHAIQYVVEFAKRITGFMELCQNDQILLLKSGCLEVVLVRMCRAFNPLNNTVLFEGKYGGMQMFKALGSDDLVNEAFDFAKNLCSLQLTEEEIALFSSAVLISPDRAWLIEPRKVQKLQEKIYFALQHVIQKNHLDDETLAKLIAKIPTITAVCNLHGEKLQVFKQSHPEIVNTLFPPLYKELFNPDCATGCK
Sequence of Nuclear receptor subfamily 1 group I member 2 (Homo sapiens) (O75469 whole entry, looked up, the tested form may be a part): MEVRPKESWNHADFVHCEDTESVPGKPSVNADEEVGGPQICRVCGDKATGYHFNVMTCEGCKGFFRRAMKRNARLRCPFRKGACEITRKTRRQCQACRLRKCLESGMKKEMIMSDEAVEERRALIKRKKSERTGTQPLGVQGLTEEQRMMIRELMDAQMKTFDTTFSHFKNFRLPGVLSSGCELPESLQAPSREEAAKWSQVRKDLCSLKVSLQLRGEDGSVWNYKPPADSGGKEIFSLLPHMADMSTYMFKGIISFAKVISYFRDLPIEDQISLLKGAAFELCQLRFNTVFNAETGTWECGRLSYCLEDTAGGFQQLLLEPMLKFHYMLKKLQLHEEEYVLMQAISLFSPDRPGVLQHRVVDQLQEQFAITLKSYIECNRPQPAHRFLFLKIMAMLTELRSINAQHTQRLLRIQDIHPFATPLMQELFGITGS
Sequence of human Retinoic Acid Receptor gamma (RARg), RARG (gene 5916) (P13631 whole entry, looked up, the tested form may be a part): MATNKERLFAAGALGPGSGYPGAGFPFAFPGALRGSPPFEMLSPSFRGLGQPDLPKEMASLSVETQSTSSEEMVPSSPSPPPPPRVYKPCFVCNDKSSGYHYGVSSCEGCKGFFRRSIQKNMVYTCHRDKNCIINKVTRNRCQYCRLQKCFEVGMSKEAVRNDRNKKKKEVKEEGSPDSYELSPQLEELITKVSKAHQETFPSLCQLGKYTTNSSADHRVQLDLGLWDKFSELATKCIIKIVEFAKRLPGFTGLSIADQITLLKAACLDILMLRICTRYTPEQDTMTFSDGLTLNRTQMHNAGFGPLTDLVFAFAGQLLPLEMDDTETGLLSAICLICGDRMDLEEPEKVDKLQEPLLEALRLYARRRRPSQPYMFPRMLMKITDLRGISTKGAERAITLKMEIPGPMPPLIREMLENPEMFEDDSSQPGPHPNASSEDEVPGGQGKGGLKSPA
Sequence of Peroxisome proliferator-activated receptor gamma (Homo sapiens) (P37231 whole entry, looked up, the tested form may be a part): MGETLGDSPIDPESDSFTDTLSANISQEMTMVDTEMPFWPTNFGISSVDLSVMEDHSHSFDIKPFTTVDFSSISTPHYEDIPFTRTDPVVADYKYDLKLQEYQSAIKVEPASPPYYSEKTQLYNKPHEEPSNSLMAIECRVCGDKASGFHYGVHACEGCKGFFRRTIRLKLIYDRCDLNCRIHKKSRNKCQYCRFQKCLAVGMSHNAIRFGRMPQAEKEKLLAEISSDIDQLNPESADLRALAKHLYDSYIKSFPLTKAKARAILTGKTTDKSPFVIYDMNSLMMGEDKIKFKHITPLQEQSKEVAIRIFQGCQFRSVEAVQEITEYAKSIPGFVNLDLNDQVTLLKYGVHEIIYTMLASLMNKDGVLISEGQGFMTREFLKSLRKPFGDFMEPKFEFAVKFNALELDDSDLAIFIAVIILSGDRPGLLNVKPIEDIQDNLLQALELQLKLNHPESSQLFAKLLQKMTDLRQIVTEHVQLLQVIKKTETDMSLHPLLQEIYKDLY
Sequence of human Retinoic Acid Receptor beta (RARb), RARB (gene 5915) (P10826 whole entry, looked up, the tested form may be a part): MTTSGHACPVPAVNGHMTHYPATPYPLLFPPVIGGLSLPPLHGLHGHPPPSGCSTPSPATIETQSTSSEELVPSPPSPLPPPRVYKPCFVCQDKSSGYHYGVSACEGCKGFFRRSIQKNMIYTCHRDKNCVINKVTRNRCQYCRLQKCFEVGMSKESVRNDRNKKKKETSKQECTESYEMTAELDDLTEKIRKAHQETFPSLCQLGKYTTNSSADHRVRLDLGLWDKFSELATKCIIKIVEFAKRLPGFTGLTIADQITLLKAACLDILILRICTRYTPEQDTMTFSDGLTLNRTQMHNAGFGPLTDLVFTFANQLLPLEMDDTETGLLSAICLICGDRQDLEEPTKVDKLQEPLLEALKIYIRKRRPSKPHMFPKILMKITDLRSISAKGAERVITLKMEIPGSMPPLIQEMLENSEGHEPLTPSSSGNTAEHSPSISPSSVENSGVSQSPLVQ
Sequence of human RAR-related Orphan Receptor gamma (RORg), RORC (gene 6097) (P51449 whole entry, looked up, the tested form may be a part): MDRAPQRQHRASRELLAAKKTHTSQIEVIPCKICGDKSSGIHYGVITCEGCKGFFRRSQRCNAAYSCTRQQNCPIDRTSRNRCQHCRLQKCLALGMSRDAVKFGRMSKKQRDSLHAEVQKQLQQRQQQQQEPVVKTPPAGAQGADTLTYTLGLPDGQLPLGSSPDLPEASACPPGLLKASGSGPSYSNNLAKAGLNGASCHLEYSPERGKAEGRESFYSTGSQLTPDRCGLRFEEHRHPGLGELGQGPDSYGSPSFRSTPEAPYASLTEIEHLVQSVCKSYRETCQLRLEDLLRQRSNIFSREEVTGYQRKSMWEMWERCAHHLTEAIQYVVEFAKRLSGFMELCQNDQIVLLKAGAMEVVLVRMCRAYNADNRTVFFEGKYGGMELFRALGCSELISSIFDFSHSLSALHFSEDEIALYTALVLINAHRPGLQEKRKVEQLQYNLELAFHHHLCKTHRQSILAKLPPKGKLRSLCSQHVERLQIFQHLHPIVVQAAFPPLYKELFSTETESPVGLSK
Sequence of Retinoic acid receptor alpha (Homo sapiens) (P10276 whole entry, looked up, the tested form may be a part): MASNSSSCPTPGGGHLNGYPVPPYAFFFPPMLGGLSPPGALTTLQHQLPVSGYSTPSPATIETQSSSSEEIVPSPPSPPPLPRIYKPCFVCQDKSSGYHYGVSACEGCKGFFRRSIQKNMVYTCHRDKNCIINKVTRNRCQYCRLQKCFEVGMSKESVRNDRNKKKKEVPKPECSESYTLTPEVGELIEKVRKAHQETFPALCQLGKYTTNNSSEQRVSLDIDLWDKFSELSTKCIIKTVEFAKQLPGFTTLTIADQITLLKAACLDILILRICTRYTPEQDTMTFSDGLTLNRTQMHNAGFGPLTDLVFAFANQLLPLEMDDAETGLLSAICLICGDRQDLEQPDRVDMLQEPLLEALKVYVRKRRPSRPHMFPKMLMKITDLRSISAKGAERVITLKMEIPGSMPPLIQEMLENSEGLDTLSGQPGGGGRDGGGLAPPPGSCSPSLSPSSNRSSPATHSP

Usually AC50 stands for the midpoint of the concentration-response curve, whichever way the signal moves. For `O=C(NS(=O)(=O)/C=C/c1ccccc1)c1ccc(F)cc1Cl`, the outcome in test [1], in [2], in test [3], in [4], in test [5] and in test [6] was inactive. Besides, the outcome in test [7], in test [8], in test [9], in [12] and in test [13] was inactive. The AC50 is 6.4 µM (active) in test [10] and 22.3 µM (active) in test [11].
As for `Cc1ccc(N)cc1O`, the AC50 in test [1] was 22.3 µM (active); in test [7] it was 20 µM (active). The compound was classed as inactive in test [2], in [3], in test [4], in test [5], in test [6] and in test [8]. For the same compound, the outcome in test [9], in [14], in test [10], in test [15], in test [12] and in test [16] was inactive.
With `O=c1[nH]c2ccc(S(=O)CCN3CCC(Cc4ccc(F)cc4)CC3)cc2o1` (configuration not stated), the AC50 in test [1] is 39.4 µM (active); in [2], 64.9 µM (active); in test [11] it was 7.65 µM (active); in test [15], 6.22 µM (active). For the same compound, the outcome in test [3], in test [4], in [5], in test [6], in test [7] and in [8] was inactive. In addition, the outcome in [9], in test [10], in [17] and in test [13] was inactive.
Consider `O=c1n(CC2CO2)c(=O)n(CC2CO2)c(=O)n1CC1CO1` (configuration not stated), for which the AC50 is 7.56 µM (active) in test [1]; 48.5 µM (active) in test [2]; 24.7 µM (active) in [3]; 11.3 µM (active) in test [4]; 20 µM (active) in test [5]; 26.3 µM (active) in [6]. The AC50 was 23.2 µM (active) in [7] and 1.46 µM (active) in [10]. Moreover, the result in test [8], in test [9], in test [11] and in [12] was inactive.
As to `CCOC(=O)COc1ccc2c(c1)CC(NCC(O)c1cccc(Cl)c1)CC2` (configuration not stated), the compound was called inactive in test [1], in test [2], in test [14], in [15], in [17] and in [12]. Further, in [16], the compound was classed as inactive. Further, the AC50 in test [3] is 49.8 µM (active); in test [4], 33 µM (active); in test [5] it was 28.5 µM (active); in [6] it was 27.5 µM (active); in test [7] it was 34.3 µM (active); in test [8], 33 µM (active). The AC50 in test [9] is 28.4 µM (active); in test [10], 15.3 µM (active); in test [11], 21.7 µM (active).
Consider `CCOC(=O)CC(CC(=O)OCC)(OC(C)=O)C(=O)OCC`, for which the figures for the AC50 in [1] and in test [11] were 61.4 µM (active) and 52.3 µM (active), respectively. Moreover, the compound was classed as inactive in test [2], in [3], in [4], in test [5], in test [6] and in test [7]. In addition, the result in [8], in test [9], in [18] and in test [13] was inactive.
In the case of `O=P(OC(CCl)CCl)(OC(CCl)CCl)OC(CCl)CCl`, the compound was classed as inactive in test [1], in test [5], in test [6], in test [7], in test [8] and in [9]. The call in [11] and in [17] was inactive. For the same compound, the AC50 was 103 µM (active) in [2]; 39.3 µM (active) in [3]; 8.26 µM (active) in [4]; 10.6 µM (active) in test [10]; 0.377 µM (active) in test [15].
For `Oc1ccc2c(c1)-c1ccccc1C2`, the AC50 is 2.77 µM (active) in test [1]; 32.6 µM (active) in test [2]; 0.791 µM (active) in test [4]; 14.4 µM (active) in [5]; 23.3 µM (active) in [7]. In addition, the compound was classed as inactive in test [3], in [6], in test [8], in [9], in [11] and in test [15]. Besides, the call in test [17] and in test [13] was inactive.
